# JMJD2E inh: JMJD2E (human) inhibition. B2RXH2. JMJD2E catalytic domain, FDH-coupled NADH fluorescence (FDH is formaldehyde dehydrogenase). Potency, µM (top dose mostly 57.1 µM), actives largely listed as inhibitors. 230,000 compounds, 1.6% hits; active = well fitted inhibition curve with a large enough effect, not every such curve was filed as active; inconclusive = small, poorly fitted or top-dose-only effect, or another doubt; inactive = no such curve, though single readings can be large or run the other way; also: nearly all actives have a fitted effect of over 50% in size
# Target sequence (B2RXH2 1-337 limits assumed): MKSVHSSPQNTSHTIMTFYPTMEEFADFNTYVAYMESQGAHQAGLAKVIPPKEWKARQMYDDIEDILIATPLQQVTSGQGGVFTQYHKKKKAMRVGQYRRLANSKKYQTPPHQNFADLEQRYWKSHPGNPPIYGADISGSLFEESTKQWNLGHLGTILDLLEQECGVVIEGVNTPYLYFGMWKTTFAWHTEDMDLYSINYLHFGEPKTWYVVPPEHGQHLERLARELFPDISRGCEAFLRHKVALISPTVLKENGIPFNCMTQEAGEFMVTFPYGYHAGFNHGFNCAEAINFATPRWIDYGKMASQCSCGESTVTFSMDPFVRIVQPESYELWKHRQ
# Tau fluor counter: counter-screen for tau fibril formation inhibitors. tau K18 P301L Alexa594 fluorescence, heparin fibrillization. Potency, µM (series often up to 57.7 µM). 280,000 compounds, 0.93% hits. AID 1463; also: nearly all actives have a fitted effect of over 55% in size
#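 Human K18 P301L tau (15 uM unlabeled plus 0.24 uM Alexa 594-labeled, final) in 100 mM sodium acetate pH 7 was mixed with compound and 20 uM heparin and incubated 6 hr at 37 C.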
# LMNA splice mod: LMNA splicing modulation; HeLa LMNA splicing GFP/RFP minigene ratio, 48 h; Potency, µM (highest dose often 46.1 µM), usual class: inhibitors; 200,000 compounds, 0.01% hits; AID 1487; active = well fitted inhibition curve with a large enough effect in the signal ratio, with a control signal flat, not every such curve was filed as active; inconclusive = small, poorly fitted or top-dose-only effect, or effect the other way, or a change in a side signal; the % refers to the signal ratio
#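 S3 HeLa cells stably expressing lamin A-EGFP splicing minigene plus DsRed2, 600 cells/well, 48 h compound exposure at 37C. Laser-scanning cytometry; analysed as GFP (500-530 nm)/RFP (575-640 nm) total intensity ratio; 0.5% DMSO vehicle.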
# Tau fibril FP: inhibitors of human tau fibril formation. P10636. K18 P301L tau heparin fibrillization, Alexa594 FP, 6 h. Potency, µM (top dose mostly 57.7 µM), most hits filed as inhibitors. 280,000 compounds, 0.39% hits. AID 1468; also: nearly all actives have a fitted effect of over 55% in size
# Target sequence (P10636 561-689 P618L limits assumed): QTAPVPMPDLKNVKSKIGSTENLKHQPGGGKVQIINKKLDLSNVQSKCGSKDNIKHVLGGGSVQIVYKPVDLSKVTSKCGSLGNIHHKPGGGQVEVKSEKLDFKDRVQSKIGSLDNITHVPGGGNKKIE
#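 K18 P301L tau (15 uM unlabeled/0.24 uM Alexa 594-labeled, final) + compound + heparin 20 uM final; 100 mM NaOAc pH 7; 6 hr 37 C; ThT 30 uM final added, 1 hr RT; FP ex 555/em 632 nm.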
# Tau ThT inhib: tau fibrillization inhibition (ThT binding). P10636. Potency, µM (top dose mostly 57.4 µM), actives largely listed as inhibitors. AID 1460. recombinant tau K18 P301L (four-repeat tau fragment), heparin-induced fibrillization, ThT fluorescence. 270,000 compounds, 2.1% hits; also: nearly all actives have a fitted effect of over 55% in size
#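 Heparin-induced fibrillization of the P301L-mutant K18 repeat-domain fragment of human tau was followed by ThT binding in quantitative high-throughput format.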
# CBFb-RUNX1 inh: CBF-beta/RUNX1 interaction disruption | Q01196+Q13951 | AlphaScreen CBFb-His/RUNX1-biotin binding, biochemical | Potency, µM (doses to about 59.8 µM), actives largely listed as inhibitors | 230,000 tested, under 10 active | AID 1477
#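 Compounds were screened at multiple concentrations against a preformed CBF-beta(His)/RUNX1(biotin) complex (30 nM of each) for 15 min at room temperature, followed by 90 min with nickel and streptavidin beads and AlphaScreen reading.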
# Hits are given with their value; . = inactive; ? = inconclusive; / = not tested or not shown; [ ] = remark or other dose. Hits are enriched below; roughly 3.2% of the tested compounds scored in any of these assays. Unless noted, calls follow the shape of the dose curve; as a rule, active = well fitted curve in the direction sought with a large enough effect; inconclusive = small, poorly fitted or top-dose-only effect, or another doubt; inactive = no such curve, though single readings can be large; an effect the other way counts as inactive or inconclusive.
SMILES,JMJD2E inh,Tau fluor counter,LMNA splice mod,Tau fibril FP,Tau ThT inhib,CBFb-RUNX1 inh
CCOc1ccccc1-c1c2cc(O)c(=O)cc-2oc2cc(O)c(O)cc12,.,.,.,14µM,?,.
CCOC(=O)C[N+](C)(C)CCOC1CC2CCC1(C)C2(C)C (centres undefined),18µM,.,/,.,.,.
Cc1ccc2cc(NC(=O)Cc3ccccc3)ccc2n1,?,.,/,.,.,.
CCCCN(CCCC)CC(O)Cn1cc(/C=C/C(=O)c2ccccc2)c2ccccc21 (centres undefined),/,?,/,.,?,/
Nc1ccc(N2CCN(c3ccc(Cl)c(Cl)c3)CC2)cc1,.,?,?,.,15.8µM,?
Cc1ccc(-c2nnc(Nc3cccc(O)c3)c3ccccc23)cc1S(=O)(=O)N1CCCCC1,/,8.9µM[quencher],/,?,.,/
Cc1ccc(C(=O)CNc2cccc([N+](=O)[O-])c2)cc1,.,.,/,.,?,.
ClC(Cl)(c1nnnn1-c1ccccc1)c1nnnn1-c1ccccc1,.,.,.,32µM,11µM,.
CCOc1ccc(NCc2cc3cc(OC)ccc3[nH]c2=O)cc1,?,?,/,.,6.3µM,.
N#Cc1cccc(NC(=O)C2CCN(S(=O)(=O)c3ccc4c(c3)CCCN4C(=O)C3CCC3)CC2)c1,/,?,?,.,.,/
Cc1nn(-c2ccccc2)c(Cl)c1/C=N/Nc1ccc(S(=O)(=O)Nc2ccccc2C(=O)O)cc1[N+](=O)[O-],.,?,.,.,8.9µM,?
Cc1ccc2cc(N)ccc2n1,32µM,.,?,.,.,.
CC(C)C/C=C1\CCc2c([nH]c3ccccc23)C1=O,.,.,/,.,?,.
Oc1ccc(Nc2nc(-c3cccs3)cs2)cc1,.,11µM[quencher],.,.,?,.
O=C(CSc1ncccn1)NCc1ccccc1,.,.,.,.,.,.
CC(=O)Nc1cccc(-c2csc(Nc3ncccn3)n2)c1,.,.,.,.,?,.
Cc1cc([N+](=O)[O-])ccc1NC(=O)c1ccco1,.,.,/,.,.,.
O=[N+]([O-])c1ccc(N2CCN(C(=S)Nc3ccc(F)cc3)CC2)cc1,.,?,/,.,?,.
c1ccc2[nH]c(NCCCc3cnc[nH]3)nc2c1,/,/,/,/,/,.
CC(C)CC(=O)n1nc(-c2ccco2)nc1NCc1ccc(Cl)cc1,/,.,/,.,.,/
Cc1[nH]n(-c2ccc([N+](=O)[O-])cc2)c(=O)c1C=NCC1CCCO1 (centres undefined),.,.,.,.,.,.
Cc1ccc(OC(=O)Nc2ccccc2)cc1,.,.,.,.,.,.
O=C1N(Cc2ccccc2Cl)c2ccccc2C1(O)c1c[nH]c2ccccc12 (centres undefined),/,?,/,.,.,/
CC1=CC(C)(C)n2c(O)c(N=N)c3c(C)ccc1c32,.,.,/,.,.,.
CC(C)/C=C1\CC/C(=C\c2ccc(N(C)C)cc2)C1=O,.,.,?,.,2µM,.
SMILES,JMJD2E inh,Tau fluor counter,LMNA splice mod,Tau fibril FP,Tau ThT inhib,CBFb-RUNX1 inh
CC1=C(C(=O)Nc2ccccc2)C(c2ccc[nH]2)n2ncnc2N1 (centres undefined),/,.,.,.,?,/
Cn1c(=O)cc2c3c(c(N4CCCCC4)ccc31)C(=O)c1ccccc1-2,.,12.6µM[quencher],/,?,11.2µM,?
COc1ccc(N=C2C(=O)Nc3ccccc32)cc1,.,.,.,.,?,.
COc1ccccc1NC(=S)NNC(=O)c1nn(C)c(C)c1Cl,14µM,.,.,.,?,.
CCn1cc(C(=O)OCC(=O)Nc2cc(Cl)ccc2C)c(=O)c2ccc(C)nc21,/,.,/,.,.,/
COc1ccc(S(=O)(=O)NCCc2nnc3ccc(SCC(=O)Nc4cc(C)cc(C)c4)nn23)cc1,/,.,/,.,.,/
CCOC(=O)C1=C(CSc2nc3c(cc2C#N)CN(C)CC3)OC(N)=C(C#N)C1c1ccc(F)cc1 (centres undefined),?,?,.,?,16µM,.
CCOC(=O)c1cc(C)[nH]c(=S)c1C#N,18µM,.,.[0.0737 µM],.,?,.
CCOc1ccc(S(=O)(=O)NCCc2c(C)[nH]c3c(Cl)cccc23)cc1C,/,10µM[quencher],/,.,.,/
CCNC1=C(Cl)C(=O)c2ccccc2C1=O,.,?,?,.,18µM,/
CC1=CC(C)(C)n2c(O)c(N=N)c3cc(C)cc1c32,.,?,.,?,28µM,.
COc1ccc2c(c1)OCc1c-2oc2cc(OC)ccc12,.,?,/,?,8.9µM,.
O=C1C2=CC[C@H]3C(=O)N(Cc4ccccc4)C(=O)[C@@H]3[C@@H]2[C@H](O)[C@@H]2O[C@H]12,/,.[11.6 µM],/,?,?,.[13.1 µM]
CC(C)c1ccc(Nc2c(-c3ccco3)nc3ccccn23)cc1,/,?,/,.,.,/
O=C(/C=C/c1cccc([N+](=O)[O-])c1)n1cnc2ccccc21,.,?,?,?,13µM,.
C/C(=N\NC(=O)CCc1c(C)n[nH]c1C)c1ccc([N+](=O)[O-])cc1,.,.,/,.,.,.
O=C(NCCNC(=O)c1cc(OCC(F)(F)F)ccc1OCC(F)(F)F)Nc1ccc(OC(F)(F)F)cc1,.,.,.,3.5µM,.,.
O=C(/C(N=Nc1cccc(C(F)(F)F)c1)=C(/O)c1cccs1)C(F)(F)F,.,?,/,.,?,.
S=C(Nc1ccc2nsnc2c1)NC1CCCCC1,.,?,?,?,28µM,.
COc1cccc(NC(=O)Cn2c(=O)n(CCc3ccccc3)c(=O)c3c4c(sc32)CN(C(C)=O)CC4)c1,/,?,/,.,.,/
O=C(CC1SC2=NCCN2C1=O)Nc1ccc(Br)cc1 (centres undefined),.,.,.,.,.,.
CCOc1ccc(Nc2c3ccccc3nc3ccccc23)cc1,?,?,/,.,20µM,.
O=c1nc2c(O)cccn2c2c1c(=O)[nH]c1ccccc12,11µM,.,?,?,?,.
Cc1ccc(O)c(-c2cc3ccccc3[nH]2)c1,?,16µM[quencher],?,.,13µM,.
COc1ccc(OC)c(C2CC(=O)N3CN(c4cccc(Cl)c4)CSC3=C2C#N)c1 (centres undefined),?,?,.,?,28.2µM,.

# High-throughput results (PubChem)
